Read-out in assay [1]: Forkhead box O1 (FOXO1), FOXO1 (gene 2308)
Kind of assay: LTEA_HepaRG_FOXO1: Life Technologies and Expression Analysis (LTEA) Assay for Forkhead box O1 (FOXO1) using HepaRG (AID 2283456). Particulars: mRNA level, 48 h; actives raise or lower the signal. The essentials:
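Using one lot of HepaRG hepatic cells kept in 0.5% DMSO, the team applied test chemicals in duplicate, half-log dilutions from 100 uM, for 48 h. Expression, normalised to ACTB/GAPDH/POLR2A, was compared with vehicle in either direction.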

Read-out in assay [2]: growth arrest and DNA damage 45 (GADD45A), GADD45A (gene 1647)
Kind of assay: LTEA_HepaRG_GADD45A: Life Technologies and Expression Analysis (LTEA) Assay for growth arrest and DNA damage 45 (GADD45A) using HepaRG (AID 2283458). Particulars: mRNA level, 48 h; actives raise or lower the signal. The essentials: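 Eight-point concentration-response in HepaRG cells: 48 h chemical exposure, 0.5% DMSO vehicle, top dose 100 uM. Normalized qRT-PCR mRNA readout with bidirectional fitting relative to DMSO.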

Read-out in assay [3]: Forkhead box O3 (FOXO3), FOXO3 (gene 2309)
Briefly: LTEA_HepaRG_FOXO3: Life Technologies and Expression Analysis (LTEA) Assay for Forkhead box O3 (FOXO3) using HepaRG (AID 2283459). Particulars: mRNA level, 48 h; actives raise or lower the signal. The essentials: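 Gene-expression endpoint: FOXO3 transcript level by qRT-PCR in HepaRG cultures treated 48 h with chemicals up to 100 uM (half-log, 0.5% DMSO vehicle).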

Read-out in assay [4]: ABC Transporter (ABCB1), ABCB1 (gene 5243)
Briefly: LTEA_HepaRG_ABCB1: Life Technologies and Expression Analysis (LTEA) Assay for ABC Transporter (ABCB1) using HepaRG (AID 2283460). To be noted: mRNA level, 48 h; actives raise or lower the signal. The essentials:
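Human liver HepaRG line treated 48 h with up to 100 uM compound (eight half-log points, 0.5% DMSO); ABCB1 mRNA change fitted bidirectionally against DMSO controls.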

Read-out in assay [5]: growth arrest and DNA damage 45 (GADD45B), GADD45B (gene 4616)
Kind of assay: LTEA_HepaRG_GADD45B: Life Technologies and Expression Analysis (LTEA) Assay for growth arrest and DNA damage 45 (GADD45B) using HepaRG (AID 2283461). Particulars: mRNA level, 48 h; actives raise or lower the signal. The essentials: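 Differentiated HepaRG cells, plated 48 h then switched to serum-free induction medium, were exposed 48 h in duplicate to eight half-log concentrations from 100 uM in 0.5% DMSO; mRNA quantified by qRT-PCR, normalized to ACTB/GAPDH/POLR2A, bidirectional fit versus DMSO.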

Read-out in assay [6]: ABC Transporter (ABCC3), ABCC3 (gene 8714)
Briefly: LTEA_HepaRG_ABCC3: Life Technologies and Expression Analysis (LTEA) Assay for ABC Transporter (ABCC3) using HepaRG (AID 2283462). To be noted: mRNA level, 48 h; actives raise or lower the signal. The essentials: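 HepaRG cells in serum-free induction medium were exposed for 48 h in duplicate to 8-point half-log concentrations topping at 100 uM in 0.5% DMSO. ABCC3 mRNA was measured by qRT-PCR normalized to ACTB, GAPDH and POLR2A, with bidirectional fitting versus DMSO.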

Read-out in assay [7]: ABC Transporter (ABCB11), ABCB11 (gene 8647)
Kind of assay: LTEA_HepaRG_ABCB11: Life Technologies and Expression Analysis (LTEA) Assay for ABC Transporter (ABCB11) using HepaRG (AID 2283463). To be noted: mRNA level, 48 h; actives raise or lower the signal. The essentials: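 Using HepaRG cultures held in 0.5% DMSO, chemicals were tested at half-log dilutions from 100 uM for 48 h. Induction or suppression of ABCB11 mRNA, normalized to ACTB, GAPDH and POLR2A, was fitted bidirectionally against vehicle.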

Read-out in assay [8]: ABC Transporter (ABCC2), ABCC2 (gene 1244)
Briefly: LTEA_HepaRG_ABCC2: Life Technologies and Expression Analysis (LTEA) Assay for ABC Transporter (ABCC2) using HepaRG (AID 2283464). Particulars: mRNA level, 48 h; actives raise or lower the signal. The essentials:
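HepaRG cells were plated 48 h, switched to serum-free induction medium, then exposed in duplicate for 48 h to 8 concentrations (top 100 uM, half-log steps, 0.5% DMSO). ABCC2 mRNA was measured by qRT-PCR normalized to ACTB/GAPDH/POLR2A; bidirectional fitting versus DMSO.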

Read-out in assay [9]: Broad substrate specificity ATP-binding cassette transporter ABCG2 (Homo sapiens) (UniProt Q9UNQ0)
Kind of assay: LTEA_HepaRG_ABCG2: Life Technologies and Expression Analysis (LTEA) Assay for ABC Transporter (ABCG2) using HepaRG (AID 2283465). To be noted: mRNA level, 48 h; actives raise or lower the signal. The essentials: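 Gene expression of ABCG2 in HepaRG liver cells is quantified by qRT-PCR following 48 h exposure across an eight-point series topping at 100 uM. Values come from bidirectional fitting relative to DMSO vehicle.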

Read-out in assay [10]: ATP-citrate lyase (ACLY), ACLY (gene 47)
Kind of assay: LTEA_HepaRG_ACLY: Life Technologies and Expression Analysis (LTEA) Assay for ATP-citrate lyase (ACLY) using HepaRG (AID 2283466). To be noted: mRNA level, 48 h; actives raise or lower the signal. The essentials:
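ACLY expression changes in human HepaRG liver cells are quantified by qRT-PCR after 48 h exposure to test chemicals (maximum 100 uM, half-log steps). Values are fitted in both directions relative to 0.5% DMSO vehicle.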

Read-out in assay [11]: Peroxisomal acyl-coenzyme A oxidase 1 (ACOX1) gene, ACOX1 (gene 51)
Kind of assay: LTEA_HepaRG_ACOX1: Life Technologies and Expression Analysis (LTEA) Assay for Peroxisomal acyl-coenzyme A oxidase 1 (ACOX1) gene using HepaRG (AID 2283467). To be noted: mRNA level, 48 h; actives raise or lower the signal. The essentials:
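Human HepaRG hepatic cultures, 48 h treatment with test chemicals up to 100 uM. ACOX1 expression read by qRT-PCR relative to 0.5% DMSO vehicle.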

Read-out in assay [12]: Alkaline Phosphatase, Placental (ALPP) gene, ALPP (gene 250)
Briefly: LTEA_HepaRG_ALPP: Life Technologies and Expression Analysis (LTEA) Assay for Alkaline Phosphatase, Placental (ALPP) gene using HepaRG (AID 2283468). To be noted: mRNA level, 48 h; actives raise or lower the signal. The essentials: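 Differentiated human HepaRG cells were plated and cultured 48 h, then exposed in duplicate for 48 h in serum-free induction medium to eight half-log concentrations from 100 uM in 0.5% DMSO. ALPP mRNA was measured by TaqMan qRT-PCR, normalized to ACTB, GAPDH, POLR2A.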

Read-out in assay [13]: Bcl-2 (BAD) gene, BAD (gene 572)
Briefly: LTEA_HepaRG_BAD: Life Technologies and Expression Analysis (LTEA) Assay for Bcl-2 (BAD) gene using HepaRG (AID 2283469). To be noted: mRNA level, 48 h; actives raise or lower the signal. The essentials:
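Activity values reflect up- or down-regulation of BAD mRNA in human HepaRG hepatic cells treated 48 h in serum-free medium, with eight-point half-log dosing capped at 100 uM and 0.5% DMSO vehicle.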

Read-out in assay [14]: Bcl-2 (BAX) gene, BAX (gene 581)
Briefly: LTEA_HepaRG_BAX: Life Technologies and Expression Analysis (LTEA) Assay for Bcl-2 (BAX) gene using HepaRG (AID 2283470). To be noted: mRNA level, 48 h; actives raise or lower the signal. The essentials: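 Human HepaRG cells treated in duplicate for 48 h across eight concentrations (max 100 uM, 0.5% DMSO); BAX expression measured by qRT-PCR.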

Read-out in assay [15]: adenosine kinase (ADK) gene, ADK (gene 132)
Kind of assay: LTEA_HepaRG_ADK: Life Technologies and Expression Analysis (LTEA) Assay for adenosine kinase (ADK) gene using HepaRG (AID 2283471). Particulars: mRNA level, 48 h; actives raise or lower the signal. The essentials: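 HepaRG (human liver), 48 h chemical exposure, 8-pt half-log series, top 100 uM, 0.5% DMSO vehicle. Readout: ADK mRNA by qRT-PCR vs housekeeping genes; bidirectional curve fit relative to DMSO baseline.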

Read-out in assay [16]: Alpha-fetoprotein (AFP) gene, AFP (gene 174)
Kind of assay: LTEA_HepaRG_AFP: Life Technologies and Expression Analysis (LTEA) Assay for Alpha-fetoprotein (AFP) gene using HepaRG (AID 2283472). To be noted: mRNA level, 48 h; actives raise or lower the signal. The essentials:
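Measures AFP mRNA change in HepaRG after 48 h chemical exposure (8 half-log concentrations, highest 100 uM, 0.5% DMSO). Fold change relative to DMSO, fitted in both directions.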

Read-out in another assay: BCL2L11 (gene 10018)
Kind of assay: LTEA_HepaRG_BCL2L11: Life Technologies and Expression Analysis (LTEA) Assay for Bcl-2 (BCL2L11) gene using HepaRG (AID 2283473). Particulars: mRNA level, 48 h; actives raise or lower the signal. The essentials: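 Differentiated human HepaRG cells in serum-free induction medium were exposed in duplicate for 48 h to eight concentrations (top 100 uM, half-log steps, 0.5% DMSO). BCL2L11 mRNA was quantified by TaqMan qRT-PCR, normalized to ACTB/GAPDH/POLR2A, bidirectional fit versus DMSO.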

Read-out in assay [17]: Apoptosis regulator Bcl-2 (Homo sapiens) (UniProt P10415)
Briefly: LTEA_HepaRG_BCL2: Life Technologies and Expression Analysis (LTEA) Assay for Bcl-2 gene using HepaRG (AID 2283475). Particulars: mRNA level, 48 h; actives raise or lower the signal. The essentials: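 Each chemical was tested in duplicate on HepaRG cultures held in serum-free induction medium for 48 h, highest concentration 100 uM with half-log dilutions. Transcript levels came from multiplexed qRT-PCR, normalised to housekeeping genes; activity was scored in either direction relative to DMSO.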

Read-out in assay [18]: Bcl-2 (BID) gene, BID (gene 637)
Kind of assay: LTEA_HepaRG_BID: Life Technologies and Expression Analysis (LTEA) Assay for Bcl-2 (BID) gene using HepaRG (AID 2283476). Particulars: mRNA level, 48 h; actives raise or lower the signal. The essentials: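 Assay used HepaRG hepatic cells treated 48 h in serum-free medium with half-log dilutions from 100 uM. Endpoint: BID mRNA, qRT-PCR, normalized to ACTB/GAPDH/POLR2A.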

Assay [19] is described as follows: CEETOX_H295R_TESTO: CeeTox H295R High-throughput Steroidogenesis Assay for Testosterone (TESTO) (AID 2283457). Particulars: actives raise or lower the signal. The essentials: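 H295R human adrenal cells in DMEM/F12 with ITS+ and Nu-Serum, exposed to chemicals for 48 h. Testosterone in medium measured by MTBE extraction, reverse-phase HPLC-MS/MS; bidirectional fit versus DMSO baseline. MTT viability checked in same wells.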

Calls of active or inactive are those of the source. How the source made its calls: active means hit-call score of the fitted dose curve at least 0.9, where 1 is the maximum; inactive means score below 0.9.

Broad substrate specificity ATP-binding cassette transporter ABCG2 (Homo sapiens), sequence (Q9UNQ0 whole entry, looked up): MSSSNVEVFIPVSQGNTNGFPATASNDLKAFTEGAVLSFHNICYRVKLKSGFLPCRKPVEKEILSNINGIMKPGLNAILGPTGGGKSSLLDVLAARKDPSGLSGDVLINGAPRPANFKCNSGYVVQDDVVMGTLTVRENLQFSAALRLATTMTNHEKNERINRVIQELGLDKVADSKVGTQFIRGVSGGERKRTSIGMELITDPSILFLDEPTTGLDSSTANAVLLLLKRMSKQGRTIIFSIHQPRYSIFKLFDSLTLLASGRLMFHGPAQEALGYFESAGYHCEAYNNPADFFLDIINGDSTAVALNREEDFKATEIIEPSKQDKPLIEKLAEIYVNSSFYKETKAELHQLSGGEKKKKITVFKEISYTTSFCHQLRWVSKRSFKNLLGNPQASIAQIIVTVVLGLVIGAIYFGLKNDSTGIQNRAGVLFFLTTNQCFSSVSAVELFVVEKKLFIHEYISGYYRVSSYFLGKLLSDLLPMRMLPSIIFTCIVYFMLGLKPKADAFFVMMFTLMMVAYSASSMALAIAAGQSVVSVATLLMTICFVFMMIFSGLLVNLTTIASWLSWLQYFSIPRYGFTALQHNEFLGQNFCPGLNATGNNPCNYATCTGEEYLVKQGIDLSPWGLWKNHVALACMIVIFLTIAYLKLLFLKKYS
Apoptosis regulator Bcl-2 (Homo sapiens), sequence (P10415 whole entry, looked up): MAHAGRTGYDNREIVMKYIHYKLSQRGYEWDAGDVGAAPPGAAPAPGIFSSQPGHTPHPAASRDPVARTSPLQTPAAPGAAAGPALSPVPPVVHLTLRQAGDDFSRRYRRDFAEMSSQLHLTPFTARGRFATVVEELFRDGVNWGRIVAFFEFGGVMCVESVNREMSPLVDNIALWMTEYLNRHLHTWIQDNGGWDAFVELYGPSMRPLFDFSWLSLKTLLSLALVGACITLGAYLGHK

For the compound `CCOP(=S)(OCC)SCSP(=S)(OCC)OCC`, the compound was called inactive in assay [1], in assay [3], in assay [4], in [6], in [7] and in [9]. Also, the compound was called inactive in assay [11], in assay [12], in [13], in assay [14], in assay [17] and in [18]. The concentration at half-maximal activity (AC50) was 56.6 nM (active) in [2]; 74.3 nM (active) in assay [5]; 50000 nM (active) in [8]; 78700 nM (active) in [10]; 106 nM (active) in assay [15]; 50000 nM (active) in [16]. Also, in the assay with BCL2L11 (gene 10018), the half-maximal activity concentration (AC50) is 228 nM (active).

`COP(=O)(OC)O/C(=C\Cl)c1cc(Cl)c(Cl)cc1Cl`: the result in assay [19] was inactive.

Regarding `C=CC(=O)OCCCCCC(C)C`, the compound was called inactive in [1], in [2], in assay [3], in [4], in assay [5] and in assay [6]. Also, the compound was called inactive in assay [7], in [8], in assay [9], in [10], in [11] and in assay [12]. The outcome (in assay [13]; in assay [14]; in [15]; in assay [16]; with BCL2L11 (gene 10018); in assay [17]) was inactive. In assay [18], the compound was classed as inactive.

On to `CN(C)N=O`, for which the outcome in assay [1], in [2], in [3], in [4], in assay [5] and in assay [6] was inactive. In addition, the compound was classed as inactive in assay [7], in assay [8], in assay [9], in assay [10], in assay [11] and in assay [12]. For the same compound, the compound was called inactive (in [13]; in assay [14]; in assay [15]; in assay [16]; in the assay with BCL2L11 (gene 10018); in assay [17]). Besides, the compound was called inactive in [18].
